The results in this text go back to PubChem BioAssay (Tox21).

Results filed as inconclusive are left out. Active and inactive are the calls of the source. Calls follow the shape of the dose curve; as a rule, active = well fitted curve in the direction sought with a large enough effect in the repeat runs; inconclusive = weak or mixed curves; inactive = no such curve, though single readings can be large; an effect the other way counts as inactive or inconclusive.

Test [1] can be described thus: A CellTox Green Cytotoxicity Assay to monitor cytotoxicity in HepG2 cells - 16 hour (AID 1224876). Also: nearly all actives have a fitted effect of over 45% in size. A digest of the protocol: (§1)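 HepG2, 600 cells/well premixed w/ CellTox Green; 5 h settle, 37 C/5% CO2; pintool cpd add (DMSO); 37 C, 40 h; fluorescence read at 0, 8, 16, 24, 32, 40 h.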
A short description of test [2]: qHTS RealTime-Glo MT Cell Viability Assay in HepG2 cells - 32 hour (AID 1224877). Also: nearly all actives have a fitted effect of over 55% in size. A digest of the protocol:
(§2)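 qHTS, HepG2, 600 cells/well, RealTime-Glo (NanoLuc + prosubstrate) added with cells; 5 h preincubation; DMSO compound addition; 37 C; luminescence at 0/8/16/24/32/40 h.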
A general note: In qHTS, concentration-response curves come from the screen itself.

A short description of test [3]: A CellTox Green Cytotoxicity Assay to monitor cytotoxicity in HepG2 cells - 24 hour (AID 1224878). Also: nearly all actives have a fitted effect of over 45% in size. A digest of the protocol:
as §1

A short description of test [4]: A CellTox Green Cytotoxicity Assay to monitor cytotoxicity in HepG2 cells - 40 hour (AID 1224879). Also: nearly all actives have a fitted effect of over 40% in size. The procedure, abridged:
as §1

A short description of test [5]: qHTS RealTime-Glo MT Cell Viability Assay in HEK293 cells - 0 hour (AID 1224880). Also: top concentration of the series differs between compounds; nearly all actives have a fitted effect of over 45% in size. The procedure, abridged:
(§3)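 Luminescence readout at each listed time point; HEK293, 600 cells/well, RealTime-Glo MT reagent added with cells; compounds pinned (23 nL in DMSO) after 5 h at 37 C; continuous culture at 37 C.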

Test [6] can be described thus: A CellTox Green Cytotoxicity Assay to monitor cytotoxicity in HEK293 cells - 32 hour (AID 1224881). Also: nearly all actives have a fitted effect of over 40% in size. The procedure, abridged: (§4)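 Read-out: fluorescence of a cell-impermeant cyanine dye staining DNA of dead cells, proportional to cytotoxicity. HEK293, 600 cells/well with reagent, compound (23 nL DMSO) added after 5 h; reads at 0, 8, 16, 24, 32, 40 h.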
Test [7] can be described thus: A CellTox Green Cytotoxicity Assay to monitor cytotoxicity in HepG2 cells - 0 hour (AID 1224882). Also: nearly all actives have a fitted effect of over 35% in size. The procedure, abridged:
as §1

The nature of test [8]: A CellTox Green Cytotoxicity Assay to monitor cytotoxicity in HepG2 cells - 32 hour (AID 1224883). Also: nearly all actives have a fitted effect of over 50% in size. A digest of the protocol:
as §1

A short description of test [9]: A CellTox Green Cytotoxicity Assay to monitor cytotoxicity in HEK293 cells - 8 hour (AID 1224884). Also: nearly all actives have a fitted effect of over 35% in size. Also: potency is read from the fitted curve at half-maximal effect. A digest of the protocol: as §4
Test [10] is described as follows: qHTS RealTime-Glo MT Cell Viability Assay in HepG2 cells - 16 hour (AID 1224885). Also: nearly all actives have a fitted effect of over 50% in size. A digest of the protocol:
as §2

Test [11] can be described thus: qHTS RealTime-Glo MT Cell Viability Assay in HEK293 cells - 8 hour (AID 1224887). Also: top concentration of the series differs between compounds; nearly all actives have a fitted effect of over 50% in size. A digest of the protocol: as §3
Test [12] can be described thus: A CellTox Green Cytotoxicity Assay to monitor cytotoxicity in HEK293 cells - 16 hour (AID 1224888). Also: nearly all actives have a fitted effect of over 35% in size. The procedure, abridged: as §4
Test [13] is described as follows: qHTS RealTime-Glo MT Cell Viability Assay in HepG2 cells - 0 hour (AID 1224889). Also: nearly all actives have a fitted effect of over 50% in size. A digest of the protocol:
as §2

Test [14] in a line: A CellTox Green Cytotoxicity Assay to monitor cytotoxicity in HepG2 cells - 8 hour (AID 1224890). Also: nearly all actives have a fitted effect of over 45% in size. A digest of the protocol: as §1
Test [15] in a line: qHTS assay to identify small molecule antagonists of the estrogen receptor alpha (ER-alpha) signaling pathway using the BG1 cell line in the presence of 0.1 nM 17-beta-estradiol - cell viability counter screen (AID 1259241). Also: nearly all actives have a fitted effect of over 40% in size. A digest of the protocol:
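Viability in VM7Luc4E2 cells after 22 hr compound exposure under 0.1 nM 17beta-estradiol stimulation, by CellTiter-Fluor.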

Test [16] can be described thus: qHTS assay to identify small molecule antagonists of the androgen receptor (AR) signaling pathway using the MDA cell line in the presence of 0.5 nM R1881 - cell viability counter screen (AID 1259242). Also: nearly all actives have a fitted effect of over 45% in size. The procedure, abridged:
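Live-cell protease fluorescence, CellTiter-Fluor, 30 min at 37C. Cells: MDA-kb2, 3,000/well, preincubated 5 hr. Compounds plus 0.5 nM R1881 final, 16 hr, 37C, 0% CO2.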

Test [17] in a line: qHTS assay to identify small molecule HDAC inhibitors (AID 1259364). A digest of the protocol: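 HCT-116 (wild type), 1,500 cells/well, overnight; compound 2 hr 37C 5% CO2; HDAC-Glo I/II reagent 30 min RT; luminescence readout.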
The target of test [18] is Estrogen receptor (Homo sapiens) (UniProt P03372). The experiment in a line: qHTS assay to identify small molecule antagonists of the estrogen receptor alpha (ER-alpha) signaling pathway using the BG1 cell line in the presence of 0.1 nM 17-beta-estradiol (AID 1259244). Also: nearly all actives have a fitted effect of over 50% in size. The procedure, abridged:
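Luminescence after ONE-Glo (30 min, room temperature) measured ERE-luciferase activity in VM7Luc4E2 cells treated 22 h with compound and 0.1 nM final 17beta-estradiol as stimulator.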

The nature of test [19]: qHTS RealTime-Glo MT Cell Viability Assay in HEK293 cells - 24 hour (AID 1224886). The procedure, abridged: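 Assay medium contained NanoLuc luciferase plus cell-permeant prosubstrate, added with HEK293 cells at 600 cells/well. After 5 h at 37 C/5% CO2 compounds were added; plates stayed at 37 C for 40 h with serial luminescence reads.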

Chain of Estrogen receptor (Homo sapiens) (P03372 whole entry, looked up): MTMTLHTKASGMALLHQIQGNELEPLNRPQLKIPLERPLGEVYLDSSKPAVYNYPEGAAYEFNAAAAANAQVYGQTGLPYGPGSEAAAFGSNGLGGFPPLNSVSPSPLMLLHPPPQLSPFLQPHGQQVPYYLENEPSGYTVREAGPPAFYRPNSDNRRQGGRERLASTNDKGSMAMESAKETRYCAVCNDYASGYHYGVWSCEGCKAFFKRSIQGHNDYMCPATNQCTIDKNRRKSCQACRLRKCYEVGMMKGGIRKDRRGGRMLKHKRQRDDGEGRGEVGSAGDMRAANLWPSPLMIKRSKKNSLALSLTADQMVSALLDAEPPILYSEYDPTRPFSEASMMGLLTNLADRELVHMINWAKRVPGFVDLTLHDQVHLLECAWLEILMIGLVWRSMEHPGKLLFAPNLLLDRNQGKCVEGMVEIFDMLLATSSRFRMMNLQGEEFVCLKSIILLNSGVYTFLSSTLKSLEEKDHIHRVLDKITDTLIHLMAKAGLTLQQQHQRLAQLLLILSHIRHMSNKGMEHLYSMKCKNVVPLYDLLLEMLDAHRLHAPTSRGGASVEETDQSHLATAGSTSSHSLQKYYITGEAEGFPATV

Consider `Nc1cc(S(=O)(=O)O)ccc1S(=O)(=O)O`, for which the Potency entry in [1], in test [3], in test [4], in [6], in test [7] and in test [8] was “inactive” throughout. Besides, the Potency result in test [9], in [11], in test [12], in test [13], in test [14] and in test [15] was “inactive” in each case. In addition, the Potency entry in test [16] and in test [17] was “inactive” throughout. Besides, the result in [2], in test [5] and in test [10] was inactive.
Take `CC1(N)CCC(C(C)(C)N)CC1` (stereo not given): the Potency entry in test [1], in [3], in [4], in test [6], in [7] and in [8] was “inactive” in each case. For the same compound, the Potency result in test [9], in [11], in [12], in test [13], in test [14] and in test [15] was “inactive” throughout. The Potency entry in [16] and in [17] was “inactive” each time. In addition, the call in test [2], in test [5] and in test [10] was inactive.
For `CC(=O)c1ccc2c(c1)CCCC2`, the Potency entry in test [1], in test [3], in [4], in [6], in [7] and in test [8] was “inactive” in each case. In addition, the Potency result in test [9], in test [11], in test [12], in test [13], in test [14] and in test [15] was “inactive” throughout. For the same compound, the Potency entry in test [16], in test [18] and in [17] was “inactive” in each case. In addition, the compound was called inactive in test [2], in [5] and in test [10].
Consider `Nc1ccnc(=O)[nH]1`, for which the Potency entry in test [1], in test [3], in [4], in [6], in test [7] and in test [8] was “inactive” each time. Moreover, the Potency entry in test [11], in test [12], in test [13], in test [14], in test [15] and in [16] was “inactive” in each case. Further, the Potency result in test [18] and in test [17] was “inactive” throughout. The compound was classed as inactive in [2], in test [5] and in test [10].
Regarding `NC(=O)NNC(N)=O`, the Potency entry in [1], in test [3], in [4], in test [6], in test [8] and in [9] was “inactive” each time. The Potency result in test [19], in test [11], in test [12], in [13], in test [14] and in [15] was “inactive” each time. In addition, the Potency entry in [16], in test [18] and in test [17] was “inactive” in each case. Also, the compound was called inactive in test [2], in [5] and in test [10].
For the compound `CCCCC(CC)C(=O)OC(C)C` (stereo not given), the Potency result in [1], in [3], in [4], in test [6], in test [7] and in test [8] was “inactive” throughout. The Potency result in test [9], in test [11], in [12], in test [13], in test [14] and in test [15] was “inactive” in each case. In addition, the Potency result in test [16] and in test [17] was “inactive” each time. Further, the outcome in test [2], in [5] and in test [10] was inactive.
As to `C1=C\CC/C=C\CC/1`, the Potency entry in test [1], in [3], in [4], in test [6], in test [7] and in test [8] was “inactive” throughout. Moreover, the Potency entry in [11], in test [12], in test [13], in test [14], in [15] and in [16] was “inactive” throughout. Further, the Potency result in test [18] is “inactive”. Besides, the result in test [2], in [5] and in [10] was inactive. For the same compound, in [9], the Potency was 4.07 µM (active).
Turning to `Nc1nc(=O)n([C@@H]2O[C@H](CO)[C@@H](O)[C@@H]2F)cc1I`, the Potency result in test [1], in test [3], in test [4], in test [6], in test [7] and in test [8] was “inactive” throughout. Also, the Potency entry in test [9], in test [11], in test [12], in test [13], in [14] and in test [15] was “inactive” throughout. Further, the Potency entry in test [16], in [18] and in test [17] was “inactive” throughout. The result in test [2], in test [5] and in test [10] was inactive.
Consider `CCCCC/C=C/CC(=O)OC`, for which the Potency entry in [1], in test [3], in test [4], in [6], in test [7] and in test [8] was “inactive” in each case. The Potency entry in [9], in [11], in test [12], in test [13], in [14] and in test [15] was “inactive” throughout. Besides, the Potency result in [16] was “inactive”. Besides, the outcome in test [2], in test [5] and in test [10] was inactive.
